Experimental data: PubChem BioAssay AID1530 (NMMLSC, 2009)
Where “and” joins values, the source holds several entries; their conditions need not be identical. Equal values may be shown once. The campaign covered roughly 290,000 compounds. About 1,000 (0.34%) were called active. Cut-off read from the data, not from the text of the source: active = percent response above about 24% (passing the limit was not always enough); inactive = the rest. The entries come from a sample that favours actives as a whole.

test system: MEKK2 (MAP3K2) mutant PB1 domain binding to MEK5, human; assay: MEK5 binding signal on mutant MEKK2 PB1, primary screen, biochemical, multiplex bead flow cytometry, Alexa488-MEK5 (AID 1530); conditions: at 10 µM, hits give high values

Percent response, inactive:
CCCc1cc(=O)[nH]c(SCC(=O)N2C(C)CCCC2C)n1 (stereo unspecified) 12%
CC1COc2ccccc2N1C(=O)c1ccc(F)cc1 (stereo unspecified) 1%
CC(=O)c1cccc(OCc2cc(C(=O)NC(C)Cc3cccnc3)no2)c1 (stereo unspecified) 10%
Cc1ccc(S(=O)(=O)NCC(=O)N2CCOCCOCCOCCOCC2)cc1 -7%
CC(=O)Nc1ccc(Nc2c3ccccc3nc3ccccc23)cc1 3%
O=C(NC(Cc1ccc(O)cc1)C(=O)O)/C(=C/c1ccccc1)NC(=O)c1ccccc1 (stereo unspecified) 4%
Cc1ccc(C(=O)c2coc3ccc(O)c(CN(C)C)c23)cc1 11%
COc1ccc(OC)c(NC(=O)C2CCCN2S(=O)(=O)c2cccc3nsnc23)c1 (stereo unspecified) 2%
Cc1ccc(-c2noc(C3CCCN(C(=O)c4cccc(Cl)c4)C3)n2)o1 (stereo unspecified) -3%
CCn1c(CNC(=O)c2cc(OC)c(OC)c(OC)c2)cc2cc(C)ccc21 -6%
Cc1cc(C)n(CC(O)COc2ccc(C(C)(C)C)cc2)n1 (stereo unspecified) -1%
CN(C)S(=O)(=O)c1ccc(N/C=C(\[N+](=O)[O-])S(=O)(=O)c2ccccc2)cc1 -3%
COc1ccc(CCN(C)C(=O)C2CCCN(Cc3ccc(OC)c(OC)c3)C2)cc1OC (stereo unspecified) 3% and 10%
CC(C)(c1ccccc1)c1ccc(OCCN)cc1 0%
Cc1ccc2c(C)c(C(=O)N(C)Cc3ccncn3)oc2c1C 0%
Cc1ccc(OCC(=O)OC(C)CN(C)Cc2ccccc2)cc1 (stereo unspecified) -3%
Cc1ccc(C)c(OCCC(=O)OCC(=O)N2CCN(c3ccccc3)CC2)c1 -5%
CCOC(=O)N1CCN(Cc2nnc(-c3ccccc3Cl)o2)CC1 8%
CCC(C)[C@H]1COCCS(=O)(=O)N1Cc1ccc(C)cc1 (stereo partly specified) -5%
CN(C)CCCNC(=S)N1CCC(c2nc3ccccc3[nH]2)CC1 4%
COc1ccc(Br)cc1CN(C)CC(=O)Nc1cc(Cl)cc(Cl)c1 1%
O=C(NC1CCCC1)C1CC(=O)N(c2ccc(F)cc2)C1 (stereo unspecified) 0%
Cc1c(NC(=O)c2cc(-c3ccc(Br)cc3)on2)c(=O)n(-c2ccccc2)n1C 4%
Cc1ccc(S(=O)(=O)c2c[nH]c3ccc(C)cc3c2=O)cc1 3%
C/C=C/C(=O)OCc1csc(CC(=O)Nc2ccccc2C)n1 -6%
CN1CCN(/N=C/c2ccc(-c3ccc([N+](=O)[O-])cc3)o2)CC1 -2%
O=C(Nc1nc2ccc([N+](=O)[O-])cc2s1)c1ccc(S(=O)(=O)N2CCCc3ccccc32)cc1 -5%
COc1cccc2sc(N(CCCN(C)C)C(=O)CCS(=O)(=O)c3ccccc3)nc12 6%
Cc1ccc(C)c(S(=O)(=O)Nc2cccc(-n3cnnn3)c2)c1 -1%
COC(=O)c1ccc(CNC(=O)C2CCC(=O)N(Cc3cccc(F)c3)C2)cc1 (stereo unspecified) 4%
CCOc1ccccc1NC(=O)Cn1ncc2ccc([N+](=O)[O-])cc21 3%
CCOC(=O)CC1C(=O)NCCN1c1nc2c(C)cccn2c(=O)c1/C=C1\SC(=S)N(C(C)CC)C1=O (stereo unspecified) -23%
COc1cc2c(cc1OC)C(C)N(S(=O)(=O)c1cnc(Cl)c(Cl)c1)CC2 (stereo unspecified) 10%
CCN(CC(=O)Nc1ccc2c(c1)OCO2)S(=O)(=O)c1ccccc1 -3%
CCOC(=O)N1CCN(C(=O)C2CCN(S(=O)(=O)c3cc(Cl)ccc3OCC)CC2)CC1 5%
CCCCOC(=O)Cn1c(=N)n(CCN(CC)CC)c2ccccc21 1%
CC1(C)C=Cc2c(ccc3c2OC[C@@H](c2ccc(O)cc2O)C3)O1 2%
COc1cccc(NC(=O)NCc2ccc(F)cc2)c1 -5%
CCOc1ccc(Br)cc1CSC(=N)N -1%
CN1C(=O)/C(=C/c2ccc(C(=O)NC3CCCC3)cc2)Oc2ccccc21 2%
CC1CCCC(C)N1C(=O)CSc1nnnn1C1CCCC1 (stereo unspecified) -3%
O=C(CC1NCCNC1=O)Nc1cc(Cl)cc(Cl)c1 (stereo unspecified) 2%
CNc1nc2c(C)cccn2c(=O)c1C=Nc1ccc(OC)cc1 0%
Cc1ccc(C(=O)NCCN2CCOCC2)cc1C -1%
CN1CCN(c2ccc(S(=O)(=O)N3CCCCC3)cc2NC(=O)Cc2ccccc2F)CC1 0%
Cc1ccc2nc(-c3ccc(NC(=O)CN(C)S(=O)(=O)c4ccccc4)cc3)sc2c1 -5%
CCCC(=O)N1CCN(c2nnc(-c3ccc(C)cc3)c3ccccc23)CC1 0%
Cc1cc(NC(=O)c2cnn3cccnc23)n(-c2ccccc2)n1 5%
Cc1c(C(=O)N2CCN(c3ccc(F)cc3)CC2)oc2c1C(=O)CCC2 0%
COc1ccc(-c2ccc(CNCCCN3CCOCC3)o2)cc1Cl 2%
Cn1c(Nc2cccc(Cl)c2)nc2ccccc21 4%
O=C(CN(C(=O)CCC(=O)Nc1nccs1)c1ccc(F)cc1)NCc1ccc2c(c1)OCO2 -3%
CCCN1CCN(C(=O)CCCNC(=O)c2ccc(Cl)cc2)CC1 -2%
O=C(NC1=NCCS1)[C@H](Cc1ccccc1)N1C(=O)c2ccccc2C1=O 0%
CC(=O)Nc1cccc(NC(=O)CSc2nccn2Cc2ccc(F)cc2)c1 -1%
COc1ccc(C)cc1N(C(=O)Cn1nnc(-c2ccc(C)o2)n1)C(C(=O)NC1CCCC1)c1ccncc1 (stereo unspecified) -2%
Cn1c(=NC(=O)c2cnccn2)sc2ccccc21 10%
CCSc1nc2sc3c(c2c(=O)n1-c1ccc(C)cc1)CCN(C)C3 3%
Cc1noc(C)c1C(=O)NCCc1ccc(S(N)(=O)=O)cc1 2%
O=C(CN1CCN(C(=O)c2ccco2)CC1)Nc1ccc2c(c1)OCO2 7%
Cc1cccc(S(=O)(=O)N2CN(CC3CCCO3)c3nc4ccccc4nc32)c1 (stereo unspecified) 1%
Cc1cccc(CCNC(=O)Cn2ncc3c([nH]c4ccc(C)cc43)c2=O)c1 -4%
OC(CNCCc1ccc(Cl)cc1Cl)COc1ccccc1 (stereo unspecified) 11%
CCOc1ccc(C(=O)Nc2c3c(nn2-c2ccccc2)CS(=O)(=O)C3)cc1 6%
O=C(OCc1cc2ccccc2[nH]c1=O)c1cccnc1 8%
Cc1cc2oc(=O)cc(CN3CCN(S(=O)(=O)c4cccs4)CC3)c2cc1C(C)C 0%
O=C(CCCN1C(=O)/C(=C\c2ccco2)SC1=S)Nc1cccc2ccccc12 -3%
CCOC(=O)C1=C(CN2CCc3ccccc32)NC(=O)NC1c1cc(C)ccc1C (stereo unspecified) 5%
CCc1ccc2nc(N(CCCN(C)C)C(=O)c3ccc4c(c3)OCCO4)sc2c1 3%
Cc1cccc(NC(=O)c2cccc(C(F)(F)F)c2)c1 -2%
Cc1ccc(CNC(=O)c2ccc3c(c2)S(=O)(=O)c2ccccc2C3=O)cc1 6%
O=C(CCCN1C(=O)/C(=C/c2ccco2)SC1=S)Nc1ccccc1 0%
CCOc1ccc2nc(N(CCCN(C)C)C(=O)c3ccc(C(=O)c4ccccc4)cc3)sc2c1 19%
COc1ccc(N(CC(=O)Nc2ccc(F)c(F)c2)S(=O)(=O)c2c(C)[nH]c(=O)[nH]c2=O)cc1 -7%
CCCOc1ccc(CNC(=O)C2CCN(c3nn4c(=O)cc(C)nc4s3)CC2)cc1 11%
O=C(CP(=O)(c1ccccc1)c1ccccc1)N1CCOCC1 -5%
Cc1ccc(OCc2nc3ccccc3n2C)cc1 -2%
CN(C)c1nc(Nc2ccc(Cl)c(Cl)c2)nc(N(C)C)n1 0%

Percent response, active:
CN1CCN(/N=C/c2ccc(C#N)cc2)CC1 134%
O=C(NCCN1CCOCC1)[C@H](Cc1ccccc1)N1C(=O)c2ccccc2C1=O 26%
O=C(CN1CCN(C(=O)c2ccco2)CC1)Nc1ccc(Cl)c(C(F)(F)F)c1 24%
O=C(OCc1cc(Cl)ccc1OC(F)F)c1cccnc1 152%
Cc1ccc(S(=O)(=O)NC(=O)N2CCCC(C)(C)C2)cc1 24%
OC(CNCC1CCCO1)Cn1c2ccc(Br)cc2c2cc(Br)ccc21 (stereo unspecified) 40%
CCn1cc(CN2CCC(C(=O)Nc3cccc(-c4cccc(Cl)c4)c3)CC2)c(C)n1 35%
CN(C)CCCN(C(=O)c1ccc(S(=O)(=O)N2CCCc3ccccc32)cc1)c1nc2ccc(F)cc2s1 65%
CN1CCN(CCCNC(=O)c2ccc(/C=C3\Oc4ccccc4N(Cc4ccc(Cl)cc4)C3=O)cc2)CC1 48%
OCCNc1nc(Nc2ccc(Cl)c(Cl)c2)nc2ccccc12 31%
Cn1c(=NC(=O)CSCC(=O)N2CCOCC2)sc2ccccc21 25%
Cc1cccc(-c2nc3ccc(C(=O)NCCN4CCN(C)CC4)cc3nc2-c2cccc(C)c2)c1 34%
O=C(Nc1ccc(Cl)cn1)c1cnn2cccnc12 26%
Cc1ccc2c(C)c(C(=O)N3CCN(c4ccncc4)CC3)oc2c1C 30%
CN(C)CCCNC(=S)N1CCN(c2nc(-c3ccccc3)cs2)CC1 25%
CCCn1c(=N)n(CC(=O)c2ccc(Cl)c(Cl)c2)c2ccccc21 29%
COc1ccc(NC(=O)CCNS(=O)(=O)c2ccc3c(c2)c(=O)n(C)c(=O)n3C)cc1OC 56%
Cc1cccn2c(=O)c(/C=C3\SC(=S)N(CC(C)C)C3=O)c(NCCCOC(C)C)nc12 97%
